Bioassay records from PubChem.
RecA intein inh: Mtb RecA intein splicing inhibitors, primary screen, biochemical, fluorescence, HTS; AID 2221, 2009; 290,000 compounds, 0.75% hits; cell-free RecA intein splicing; Protein RecA (Mycobacterium tuberculosis (strain ATCC 25618 / H37Rv)), P9WHJ3; inhibition, % (concentration not given with the values); in the data active = inhibition above about 30%;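 also: 0% = vehicle wells and 100% = reference inhibitor control wells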
Target sequence (P9WHJ3 whole entry, looked up): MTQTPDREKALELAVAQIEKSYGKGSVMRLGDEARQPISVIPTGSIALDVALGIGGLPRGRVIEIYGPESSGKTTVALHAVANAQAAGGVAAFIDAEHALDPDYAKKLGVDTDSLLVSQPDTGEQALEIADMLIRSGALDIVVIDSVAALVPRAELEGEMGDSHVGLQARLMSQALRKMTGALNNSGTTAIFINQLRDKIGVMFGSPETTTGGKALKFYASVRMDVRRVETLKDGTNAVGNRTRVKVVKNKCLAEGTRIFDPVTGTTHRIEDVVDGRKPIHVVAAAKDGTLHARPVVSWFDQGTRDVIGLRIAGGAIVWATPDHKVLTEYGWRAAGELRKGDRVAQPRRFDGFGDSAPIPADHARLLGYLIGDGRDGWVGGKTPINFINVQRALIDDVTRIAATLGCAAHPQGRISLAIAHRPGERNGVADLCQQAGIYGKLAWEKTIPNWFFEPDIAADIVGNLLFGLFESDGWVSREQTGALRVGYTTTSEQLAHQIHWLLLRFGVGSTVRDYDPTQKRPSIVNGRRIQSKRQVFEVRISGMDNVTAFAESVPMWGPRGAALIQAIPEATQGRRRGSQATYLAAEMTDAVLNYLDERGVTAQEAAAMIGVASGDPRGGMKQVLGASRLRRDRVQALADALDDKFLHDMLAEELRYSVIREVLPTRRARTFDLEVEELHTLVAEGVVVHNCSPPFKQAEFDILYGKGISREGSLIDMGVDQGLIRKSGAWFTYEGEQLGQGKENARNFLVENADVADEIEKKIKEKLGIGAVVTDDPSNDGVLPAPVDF
Mtb betalactam: beta-lactam sensitization of Mtb H37Rv, H37Rv; M. tuberculosis H37Rv growth with meropenem, percent inhibition; 330,000 compounds, 0.27% hits; inhibition, % at 25 µM;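 also: growth measured after seven days incubation then overnight dye step; 0% = bacteria only wells and 100% = bacteria with antibiotic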
UGM FP inh: M. tuberculosis UGM enzyme inhibitors, primary screen, biochemical, fluorescence polarization, single point; purified UGM, fluorescence polarization probe displacement; AID 504406, 2011; 320,000 compounds, 0.06% hits; UDP-galactopyranose mutase (Mycobacterium tuberculosis (strain ATCC 25618 / H37Rv)), …; inhibition, % at 10 µM; in the data active = inhibition above about 10%, passing the limit was not always enough
Mtb hypoxia inh: PubChem AID 1159583 | M. tuberculosis hypoxia-regulated fluorescent reporter, fluorescence | fluorescence inhibition, % (test concentration not listed) | 300,000 compounds, 0.1% hits; in the data active = fluorescence inhibition mostly above about 23%, no sharp cut-off; inactive = mostly below about 17%
Rv3671c protease: Rv3671c serine protease inhibitors, primary screen, biochemical, fluorescence polarization, M. tuberculosis H37Rv; P9WHR9; inhibition, % at 5.96 µM; 320,000 compounds, 0.048% hits; AID 2606, 2010; in the data active = inhibition above about 38%;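 also: extracellular domain of Rv3671c used as enzyme; 0% = enzyme with DMSO and 100% = no enzyme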
GFP chromophore: counter-screen: blocks GFP chromophore formation, dose response, counter-screen, biochemical, fluorescence, homogeneous | 2,100 compounds, 83% hits | shares compounds with RecA intein inh | cell-free GFP chromophore formation | EC50, µM
Active calls of the source: *; ? = inconclusive; . = no result shown. An excerpt weighted towards active compounds, which were near 0.77% of everything screened. Unless noted, no rule for the calls is given here.

SMILES	RecA intein inh	Mtb betalactam	UGM FP inh	Mtb hypoxia inh	Rv3671c protease	GFP chromophore
CC(CC(=O)Nc1cc(C)ccn1)=NNC(=O)C(=O)Nc1cccc(C)c1	.	.	.	8.3	.	.
Cc1cccc(C2C3C(=O)N(Cc4ccccc4)C(=O)C3[C@]3(CC(C)C)C(=O)N(c4cccc(F)c4)C(=O)N23)c1 (some centres not stated)	.	.	.	15.5	.	.
C/C(CC(=O)Nc1ccccn1)=N\NC(=O)c1cccc(C)c1	40.6*	2.4	0.1	.	10.2	36.6*
CC1=NN(c2ccc(Cl)cc2)C(=O)C1C(c1ccccc1O)c1c(C)[nH]n(-c2ccc(Cl)cc2)c1=O (configuration not stated)	26.3	21.2	3.9	4.1	-213.2	.
CSc1ccc(C(c2c(C)[nH][nH]c2=O)c2c(C)[nH][nH]c2=O)cc1	98.3*	7.0	1.7	.	-16.6	0.569*
CCCC1C(C#N)=C(N)Oc2n[nH]c(C(C)(C)C)c21 (configuration not stated)	74.4*	-9.8	2.8	.	-4.4	1.67*
O=C1C=C(Nc2ccc(O)cc2)C(=O)c2ccccc21	72.5*	7.0	-0.3	-8.0	-21.0	3.65*
Cc1ccc(N2C(=O)C(Cl)=C(N3CCOCC3)C2=O)cc1Cl	73.8*	92.5	-0.6	9.9	-7.6	?
O=C(COC(=O)c1ccc([N+](=O)[O-])o1)NC1CCCCC1	.	87.6	-1.7	.	-8.1	.
CC1=NNC(=O)C1Oc1ccccc1 (configuration not stated)	96.4*	6.8	-0.7	8.9	-4.6	1.06*
COC(=O)CC1(c2cccc3ccccc23)C(=O)c2ccccc2C1=O	41.9*	3.9	-0.3	.	6.2	6.58*
C#CCOCCOCCOCCNc1nc(N2CCN(C(=O)Cn3cc(CCO)nn3)CC2)nc(N2CCN(C(=O)C(Cc3ccc(O)cc3)n3cc(CCO)nn3)CC2)n1 (configuration not stated)	.	.	.	12.4	.	.
O=C1c2ccccc2C(=O)C12OC(c1ccccc1)C1(C(=O)c3ccccc3C1=O)C2c1ccc([N+](=O)[O-])cc1 (configuration not stated)	1.7	3.4	2.9	1.3	-12.0	.
O=C(O)C1=CC(c2ccc3c(c2)OCO3)CC(OCCCCO)O1 (configuration not stated)	.	.	.	-4.2	.	.
CN(CC(=O)Nc1ccc(N2CCOCC2)cc1)CC(=O)Nc1cccc(C#N)c1	-5.8	-5.2	-2.4	4.6	-8.1	>38
CCCOc1ccc(-c2nn(-c3ccccc3)cc2C=C2SC(N)=NC2=O)cc1	.	.	.	-2.1	.	.
Cc1cc(C)c(S(=O)(=O)/N=C2\C=C(NS(=O)(=O)c3ccccc3)C(=O)c3ccccc32)c(C)c1	3.9	0.9	-0.5	.	-32.6	.
CCn1nc(/C=C/c2ccccc2)nc2c(=O)n(C)c(=O)nc1-2	78.6*	.	.	15.7	.	0.309*
COc1cc(NC(C)CCCN)c2ncccc2c1Oc1ccccc1 (configuration not stated)	35.9*	3.1	.	3.0	-14.7	33.5*
COc1ccc(CNC(=O)C2CC=CC3CCN(Cc4ccccc4)C(=O)C32)cc1 (configuration not stated)	.	.	.	7.1	.	.
COC(=O)CSC1=C(C#N)C(=O)NC(c2ccccc2)S1 (configuration not stated)	1.2	-1.6	0.7	1.9	-3.1	.
COC(=O)C1=C(C)N(Cc2ccccc2)C(=NCCc2c[nH]c3ccccc23)NC1c1cccc(C(F)(F)F)c1 (configuration not stated)	.	.	.	-3.7	.	.
COC(=O)c1ccc(NC(=O)c2nc(S(=O)(=O)Cc3cccc(C)c3)ncc2Cl)cc1	73.2*	3.3	1.6	.	-24.6	0.571*
CC(CCN1C(Nc2ccccc2)=NCC1Cc1ccccc1)c1ccccc1 (configuration not stated)	.	.	.	2.9	.	.
CCCc1[nH][nH]c(=O)c1C(c1ccccc1)C(C#N)C#N (configuration not stated)	62.4*	-3.5	2.5	6.2	8.9	19.8*
SMILES	RecA intein inh	Mtb betalactam	UGM FP inh	Mtb hypoxia inh	Rv3671c protease	GFP chromophore
Cc1ccc(NC(=O)c2nc(S(=O)(=O)Cc3ccccc3C)ncc2Cl)cc1C	38.9*	19.7	1.5	.	-32.0	1.3*
CCCC=C1CCCOC(C(=O)NCc2cc(C)n(C)n2)(C(F)(F)F)C1 (configuration not stated)	.	.	.	11.5	.	.
CCCCn1c(SCC(=O)NCc2ccco2)nc2ccccc2c1=O	-2.0	3.4	0.7	16.0	4.2	.
O=C(O)c1cccc(NC2=C(n3nnc4ccccc43)C(=O)c3ccccc3C2=O)c1	77.9*	6.8	2.5	14.0	-52.0	1.92*
CCN1C(=O)C2C(c3ccc(-c4cccc(Cl)c4)cc3)N[C@@](Cc3ccccc3)(C(=O)OC)C2C1=O (some centres not stated)	.	.	.	-3.3	.	.
Cc1ccc(-c2cc(=O)[nH][nH]2)c(C)c1	94.9*	1.8	1.5	1.9	8.0	2.94*
COc1ccc(F)c(C2C(C#N)=C(N)Oc3n[nH]c(C(C)(C)C)c32)c1 (configuration not stated)	7.2	2.5	0.4	-6.4	8.4	.
CCOc1ccc(C2C(C#N)=C(N)Oc3nc[nH]c(=O)c32)cc1 (configuration not stated)	-11.9	0.3	-2.6	-1.4	1.4	.
Cc1cc(C)c(S(=O)(=O)Nc2cc(SCC(=O)O)c(O)c3ccccc23)cc1C	96.9*	3.3	3.1	15.2	-178.7	0.869*
O=c1cc(-c2c(F)c(F)c(F)c(F)c2F)oc2c(F)c(F)c(F)c(F)c12	86.1*	100.1	0.8	.	-38.9	13.4*
CCOC(=O)CSc1nnc(NCC(=O)OC(C)C)c(=O)[nH]1	54.6*	23.6	0.7	.	-9.1	36.6*
CCc1ccc(C2NC(=S)NC3=C2C(=O)N(c2ccccc2OC)C(c2ccc(CC)cc2)N3)cc1 (configuration not stated)	10.5	7.2	-2.4	0.5	7.5	.
N#CC(C#N)=NNc1ccc(-n2ccc(C(F)(F)F)n2)cc1	78.6*	24.6	1.8	.	-12.9	6.4*
COc1cc(C=C(NC(=O)c2ccccc2Cl)C(=O)O)cc(OC)c1OC	.	.	.	8.4	.	.
C=CCC(CC(=O)NCCO)C(=O)NC(COC(=O)C(CC=C)Cc1ccc(F)cc1)c1ccccc1 (configuration not stated)	.	.	.	10.9	.	.
Cc1ccc(F)cc1NC(=O)CN1C(=O)NC(C)(c2ccc3c(c2)OCCO3)C1=O (configuration not stated)	.	2.1	0.6	3.6	-9.0	.
CC(C)(C)Nc1nc(Cl)nc(N(C#N)CN2C(=O)c3ccccc3S2(=O)=O)n1	50.6*	2.7	-1.5	-3.6	-19.0	39.4*
C/C(CC(=O)Nc1cc(C)ccn1)=N\NC(=O)c1cccc(F)c1	43.4*	-3.9	0.4	.	-4.8	33.1*
CN1CCN(Cc2nc3ccccc3c(=O)n2CC#N)CC1	-0.6	0.8	-0.8	13.0	-1.2	.
O=C(O)c1cc2c(s1)CCCC2	.	-10.9	0.3	5.4	2.3	.
